Assay outcomes (PubChem)
Most compounds without a hit are left out; they make up all but 20% or so of the library.
HCMV inh: blocks human cytomegalovirus replication; HFF cells, HCMV-luciferase reporter, 72 h; stronger effect = lower value; activity change, negative = inhibition, % at 57.5 µM; 410,000 compounds, 4.5% hits; in the data active means activity change below about -60%; inconclusive means no clear call, values can overlap the other calls; inactive means above about -39%; further: on the % scale 0 is the no-effect control and ±100 the full control effect
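Two-dose cell screen: HFF monolayers treated with compounds and infected with luciferase-expressing HCMV at 1 PFU/cell, 72 h at 37C, then lysed for luciferase measurement.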
Pf growth 48h: P. falciparum growth inhibition at 48 hours (one generation); P. falciparum luciferase growth in erythrocytes, 48 h; Potency, µM (highest dose often 28.7 µM), without a hit: top-dose activity change, negative = inhibition, usual class: inhibitors; 310,000 compounds, 5.9% hits; AID 504832; further: potency means the concentration at half of the fitted maximal effect; on the % scale 0 is the no-effect control and ±100 the full control effect
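Luciferase-expressing P. falciparum in infected erythrocytes (2% hematocrit, 0.1% parasitemia final) in RPMI 1640/0.5% Albumax were exposed to compound for 48 hours at 37 C, 5% CO2; growth read as luminescence.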
Shiga inhibitor: Shiga toxin inhibition; inhibition, % at 38.7 µM; 290,000 compounds, 9.2% hits; AID 2315; Vero cells, Shiga toxin protein synthesis inhibition reporter; in the data active means inhibition mostly above about 28%, no sharp cut-off; inactive means mostly below about 43%; further: 0% is about no effect
Pf growth 96h: P. falciparum growth inhibition at 96 hour, primary screen for plastid delayed-death inhibitors. P. falciparum luciferase reporter growth, 96 h. Potency, µM (series often up to 28.7 µM), for inactives: at the highest dose activity change, negative = inhibition, actives largely listed as inhibitors. 320,000 compounds, 6.9% hits. AID 504834; further: potency means the concentration at half of the fitted maximal effect; on the % scale 0 is the no-effect control and ±100 the full control effect
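Erythrocytes infected with luciferase-expressing P. falciparum were dispensed at 2% hematocrit and 0.05% parasitemia (final), then incubated with compounds 96 hours at 37 C in 5% CO2. Luminescence after detection reagent addition reported growth.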
Cycloheximide cs: affects cycloheximide protein synthesis inhibition readout, counter-screen. cell reporter, cycloheximide protein synthesis inhibition counterscreen. max response, %. 300,000 compounds, 12% hits. AID 2314; in the data active means max response mostly above about 13%, no sharp cut-off; inactive means mostly below about 14%; further: read at 38.3 µM for the half of the compounds with a filed dose; 0% is about no effect
* = called active by the depositor; ? = inconclusive; nt = not tested or not shown; + = active, no number; [ ] = remark or other dose. Unless noted, the call rests on the fitted dose curve; in most records, active means well fitted inhibition curve with a large enough effect; inconclusive means small, poorly fitted or top-dose-only effect, or another doubt; inactive means no such curve, though single readings can be large or run the other way.

SMILES | HCMV inh | Pf growth 48h | Shiga inhibitor | Pf growth 96h | Cycloheximide cs
CCc1ccc(NS(=O)(=O)c2ccc(NC(=O)N3CCCC3)cc2)cc1 | 17 | nt | nt | nt | nt
COC(=O)c1ccc(CNC(=O)CCc2c[nH]c3ccccc23)cc1 | 15 | 7% | 4 | 11% | -3
COc1ccc([N+](=O)[O-])cc1NC(=O)C(C)c1ccccc1 (centres undefined) | 8 | 7% | -1 | ? | 5
COc1ccc(NC(=O)CC2C(=O)N(Cc3cccs3)C(=S)N2C(C)C)cc1 (centres undefined) | -36 | 2.6µM* | 18 | 29%[5.75 µM] | 13
NC(=NC(=O)c1ccccc1)N1N=CCC1c1ccccc1 (centres undefined) | -22 | -28% | -2 | 45% | -4
O=C(c1ccccc1)c1ccc2nc[nH]c2c1 | 22 | 34% | 27 | nt | 10
O=C(Nc1cccc(S(=O)(=O)N2CCCCC2)c1)c1ccc2c(=O)n3c(nc2c1)CCCCC3 | -88* | ? | -13 | 13µM* | 6
Cc1nnc(Nc2ccc(F)cc2)c2ccccc12 | 19 | 38% | 17 | ? | -2
Cc1cccc(-c2nc(Nc3ccc(N4CCOCC4)cc3)c3ccccc3n2)c1 | 5 | 9.3µM* | 7 | ? | 2
CC1=C(C(=O)NC2CCCc3c2cnn3-c2cc(F)cc(F)c2)OCCO1 (centres undefined) | 72 | 7% | -20 | -18% | -3
CCOc1ccc(CNCc2c(C(=O)O)n(Cc3ccccc3F)c3cc(OC)ccc23)cc1 | 19 | nt | nt | nt | nt
Cc1ccc(NC(=O)CCOc2ccccc2)c(C)c1 | nt | -2%[0.00184 µM] | 39 | 78% | 13*
COc1ccc(NC(=O)CCS(=O)(=O)c2nc(-c3ccc4c(c3)OCO4)cc(C(F)(F)F)n2)cc1 | -76* | nt | nt | nt | nt
Cc1ccc(SCC(=O)NCC2COc3ccccc3O2)cc1 (centres undefined) | -65* | -18% | nt | ? | nt
COc1ccc([C@H]2N[C@]3(CCCN(Cc4ccc(F)cc4)C3=O)[C@H]3C(=O)N(Cc4ccccc4)C(=O)[C@@H]23)cc1 | -1 | nt | nt | nt | nt
S=c1[nH]nc(-c2ccccn2)n1/N=C/c1ccc(Cl)cc1 | 28 | ? | -4 | 20% | -3
CCOC(=O)C1CCC(CNCc2ccc(Cl)cc2)CC1 (centres undefined) | -34 | -12% | -7 | 52% | -1
Cc1cc(C)n(CCc2nc3c4ccccc4nc(N4CCN(c5ccccc5F)CC4)n3n2)n1 | -29 | nt | nt | nt | nt
CCOc1ccc(CCNC(=O)CCC(=O)Nc2ccc3nc(N4CCN(C)CC4)cc(C)c3c2)cc1OCC | -7 | -2% | -4 | ? | 7
CC(=O)c1cc(-c2ccccc2)n(CCC(=O)Nc2ccc(C)cc2C)c1C | 0 | nt | nt | nt | nt
Cn1c(=O)oc2cc(S(=O)(=O)NC(Cc3ccccc3)C(=O)NCc3ccccc3Cl)ccc21 (centres undefined) | 25 | nt | nt | nt | nt
O=C(Nc1ccc(F)cc1)c1cccc(N2CCCS2(=O)=O)c1 | 2 | nt | nt | nt | nt
O=C1C(=O)c2ccccc2C(O)=C1c1cccc([N+](=O)[O-])c1 | -66* | ? | 50 | 7.4µM* | 23*
C/C=C/CSc1nc2c(c(=O)[nH]c(=O)n2C)n1Cc1ccc(C)cc1 | -34 | 13µM* | -8 | ? | 3
Cn1ncc(Cl)c1C(=O)NCc1ccc(Cl)cc1 | -72* | 4% | -10 | 38% | -1
SMILES | HCMV inh | Pf growth 48h | Shiga inhibitor | Pf growth 96h | Cycloheximide cs
O=C(Nc1c(Cl)cccc1Cl)c1ccc(-c2ccccc2)cc1 | ? | 21% | 16 | -15% | 12
COc1ccc(NC(=O)c2ccco2)cn1 | 10 | 72% | 28 | 89% | 11
COc1ccc(CCC(=O)N2CCc3ccccc32)cc1 | 41 | 135% | 133* | 56% | 41*
COc1ccc(C(=O)N2c3nc(-c4ccco4)nn3C3(CCCCC3)[C@@H]3CCCC[C@@H]32)cc1OC | -12 | nt | nt | nt | nt
COc1ccc(-c2cn(CCCOCc3ccccc3)nn2)cc1 | -29 | ? | 25* | ? | 16*
Cc1cc(-c2nnc(CCC(=O)NCc3ccc(F)c(F)c3)o2)no1 | 1 | 8% | -10 | ? | -3
CCC(C)NC(=O)C1CC(c2cccc(OC)c2)=NO1 (centres undefined) | -24 | 9% | 14 | 10µM* | -4
CCOC(=O)c1c(C)nn(-c2ccc(NC(=O)c3cccs3)cc2)c1C | -35 | 15µM* | 35 | 3.3µM* | 17
CCC(=O)Nc1ccccc1-c1nc2ccccc2n(C(CC)C(=O)Nc2cccc(Cl)c2)c1=O (centres undefined) | -108* | nt | nt | nt | nt
Cc1cc(S(=O)(=O)n2ccnc2C(C)C)cc([N+](=O)[O-])c1C | 5 | nt | nt | nt | nt
O=C(CC1Sc2ncnn2C1=O)Nc1ccccc1 (centres undefined) | 17 | nt | -8 | 1% | 17*
CC1(C)Cc2c(C#N)c(N3CCCC3)nc(-c3ccco3)c2CO1 | -15 | nt | -10 | ? | -2
Cc1ccc([N+](=O)[O-])c(OCC(=O)OCC(=O)c2ccccc2)c1 | -7 | 11% | -9 | 0.93µM* | -2
Cc1occc1C(=O)N/N=C/c1ccc(-c2ccccc2)cc1 | 61 | 17% | 75* | 74% | 37*
Cc1ccccc1-c1nnc(SCc2ccccc2)o1 | -4 | 130% | 84* | 48% | 32*
Cc1nc2ccc(NS(=O)(=O)c3ccc(C)c(C)c3)cc2s1 | -88* | nt | -9 | 23% | -2
COc1ccc(S(=O)(=O)Nc2cc(C)ccn2)cc1 | -8 | nt | -12 | 13% | -3
CC(C)CC1N=C2c3ccccc3N=C(SCC(=O)NCCc3ccc(Cl)cc3)N2C1=O (centres undefined) | 2 | nt | nt | nt | nt
Cc1ccc(C)c(N2CCN(C(=O)C3CCN(c4nc5ccc(C)cc5[nH]4)CC3)CC2)c1 | 0 | nt | nt | nt | nt
O=C(Nc1ccc(Cl)c(-c2nc3cc(Cl)ccc3o2)c1)c1cc([N+](=O)[O-])ccc1N1CCOCC1 | -6 | nt | nt | nt | nt
COc1ccccc1N1CCN(C(c2cc3ccc(C)cc3[nH]c2=O)c2nnnn2C2CCCC2)CC1 (centres undefined) | 7 | 1.9µM* | 4 | -19% | -3
Cc1cc(C)c(S(=O)(=O)Nc2cc(Cl)c3oc4c(c3c2)C(=O)CCC4)cc1C | 9 | nt | nt | nt | nt
Oc1ccc(/C=C/c2cnccn2)cc1 | -21 | 88% | 94* | 2% | 34*
O=C(Oc1ccc(/C=N/O)cc1)c1ccccc1Cl | -29 | 22% | 69* | 31% | 51*
Cc1ccc(N(CC(=O)NCc2ccc3c(c2)OCO3)C(=O)CCC(=O)Nc2ccccn2)cc1 | -25 | ? | -11 | 36% | -1
